# PubChem BioAssay AID1159580 (chemical genetic matrix, 2015)
# Hit rate of the full screen: of about 5,500 compounds, about 2,000 (36%) were called active. Not shown: some 18% with an inconclusive outcome. Some of the results follow. A number with no mark means an inactive call. Cut-off read from the data, not from the text of the source: active = normalized growth mostly below about 0.91 (no sharp cut-off); inconclusive = no clear call, values can overlap the other calls; inactive = mostly above about 0.92.
# Assay: chemical genetic growth profiling, strain panel (AID 1159580);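 note: tested at 20 µM; growth read once vehicle control cultures reached saturation at 30 °C; 1 = growth at the plate median or of vehicle wells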
# Details: S. cerevisiae deletion strains, growth OD
structure (smiles),measurement,setting,value
O=[N+]([O-])c1ccc2oc(C(O)c3ccc(-c4ccccc4)cc3)cc2c1 (stereo unspecified),normalized growth,"locus YAR019C, strain CDC15, stronger effect = lower value",0.989
same,normalized growth,"locus YBL105C, strain PKC1, stronger effect = lower value",0.976
same,normalized growth,"locus YBR135W, strain CKS1, stronger effect = lower value",0.978
same,normalized growth,"locus YBR136W, strain MEC1, stronger effect = lower value",0.975
same,normalized growth,"locus YBR160W, strain CDC28, stronger effect = lower value",0.985
same,normalized growth,"locus YDL017W, strain CDC7, stronger effect = lower value",0.979
same,normalized growth,"locus YDL028C, strain MPS1, stronger effect = lower value",0.987
same,normalized growth,"locus YDL101C, strain DUN1, stronger effect = lower value",0.975
same,normalized growth,"locus YDL108W, strain KIN28, stronger effect = lower value",0.969
same,normalized growth,"locus YDL132W, strain cdc53, stronger effect = lower value",0.996
same,normalized growth,"locus YDL214C, strain PRR2, stronger effect = lower value",0.84
same,normalized growth,"locus YDR052C, strain DBF4, stronger effect = lower value",0.982
same,normalized growth,"locus YDR054C, strain cdc34, stronger effect = lower value",0.995
same,normalized growth,"locus YDR226W, strain ADK1, stronger effect = lower value",0.999
same,normalized growth,"locus YDR477W, strain SNF1, stronger effect = lower value",0.849
same,normalized growth,"locus YER123W, strain YCK3, stronger effect = lower value",0.805
same,normalized growth,"locus YER133W, strain GLC7, stronger effect = lower value",0.863
same,normalized growth,"locus YFL009W, strain cdc4, stronger effect = lower value",1
same,normalized growth,"locus YFL029C, strain CAK1, stronger effect = lower value",0.976
same,normalized growth,"locus YFR003C, strain YPI1, stronger effect = lower value",0.984
same,normalized growth,"locus YFR019W, strain FAB1, stronger effect = lower value",0.904
same,normalized growth,"locus YFR028C, strain CDC14, stronger effect = lower value",0.997
same,normalized growth,"locus YGR040W, strain KSS1, stronger effect = lower value",0.859
same,normalized growth,"locus YGR052W, strain FMP48, stronger effect = lower value",0.926
same,normalized growth,"locus YGR092W, strain DBF2, stronger effect = lower value",0.802
same,normalized growth,"locus YHR030C, strain SLT2, stronger effect = lower value",0.786 (active)
same,normalized growth,"locus YHR079C, strain IRE1, stronger effect = lower value",0.896
same,normalized growth,"locus YHR082C, strain KSP1, stronger effect = lower value",0.86
same,normalized growth,"locus YHR205W, strain SCH9, stronger effect = lower value",0.967
same,normalized growth,"locus YIL147C, strain SLN1, stronger effect = lower value",0.968
same,normalized growth,"locus YJL095W, strain BCK1, stronger effect = lower value",0.905
same,normalized growth,"locus YJL128C, strain PBS2, stronger effect = lower value",1.05
same,normalized growth,"locus YJL157C, strain FAR1, stronger effect = lower value",0.822
same,normalized growth,"locus YJR016C, strain ILV3, stronger effect = lower value",0.977
same,normalized growth,"locus YJR066W, strain TOR1 (second series), stronger effect = lower value",0.751
same,normalized growth,"locus YJR066W, strain TOR1, stronger effect = lower value",0.829
same,normalized growth,"locus YKL048C, strain ELM1, stronger effect = lower value",0.979
same,normalized growth,"locus YKL067W, strain YNK1, stronger effect = lower value",0.872
same,normalized growth,"locus YKL101W, strain HSL1, stronger effect = lower value",0.982
same,normalized growth,"locus YKL193C, strain SDS22, stronger effect = lower value",0.98
same,normalized growth,"locus YKL203C, strain TOR2, stronger effect = lower value",0.924
same,normalized growth,"locus YLR113W, strain HOG1, stronger effect = lower value",0.882
same,normalized growth,"locus YLR133W, strain CKI1, stronger effect = lower value",0.877
same,normalized growth,"locus YLR403W, strain SFP1, stronger effect = lower value",0.902
same,normalized growth,"locus YML070W, strain DAK1, stronger effect = lower value",0.835
same,normalized growth,"locus YMR001C, strain CDC5, stronger effect = lower value",0.982
same,normalized growth,"locus YMR205C, strain PFK2 (second series), stronger effect = lower value",0.882
same,normalized growth,"locus YMR277W, strain FCP1, stronger effect = lower value",0.994
same,normalized growth,"locus YNL006W, strain LST8, stronger effect = lower value",0.987
same,normalized growth,"locus YNL020C, strain ARK1, stronger effect = lower value",0.854
same,normalized growth,"locus YNL161W, strain CBK1, stronger effect = lower value",0.984
same,normalized growth,"locus YNL183C, strain NPR1, stronger effect = lower value",0.919
same,normalized growth,"locus YNL207W, strain RIO2, stronger effect = lower value",0.979
same,normalized growth,"locus YNL222W, strain SSU72, stronger effect = lower value",0.976
same,normalized growth,"locus YNL307C, strain MCK1 (second series), stronger effect = lower value",0.936
same,normalized growth,"locus YOL078W, strain AVO1, stronger effect = lower value",0.993
same,normalized growth,"locus YOL136C, strain PFK27, stronger effect = lower value",0.849
same,normalized growth,"locus YOR061W, strain CKA2, stronger effect = lower value",0.75
same,normalized growth,"locus YOR119C, strain RIO1, stronger effect = lower value",0.904
same,normalized growth,"locus YOR231W, strain MKK1, stronger effect = lower value",0.892
same,normalized growth,"locus YOR329C, strain SCD5, stronger effect = lower value",0.985
same,normalized growth,"locus YPL031C, strain PHO85, stronger effect = lower value",0.848
same,normalized growth,"locus YPL153C, strain RAD53, stronger effect = lower value",0.821
same,normalized growth,"locus YPL204W, strain HRR25, stronger effect = lower value",0.88
same,normalized growth,"locus YPL209C, strain IPL1, stronger effect = lower value",0.977
same,normalized growth,"locus YPL256C, strain CLN2, stronger effect = lower value",0.96
same,normalized growth,"locus YPR025C, strain CCL1, stronger effect = lower value",0.985
same,normalized growth,"locus YPR106W, strain ISR1, stronger effect = lower value",1
same,normalized growth,"locus YPR111W, strain DBF20, stronger effect = lower value",1.03
same,normalized growth,"strain NNK1, stronger effect = lower value",0.997
same,normalized growth,"strain TSCII, stronger effect = lower value",0.987
